# A selection: hits, their analogues and other compounds. The true share with any hit is near 1.2%.
# C-LANA FP: inhibitors of KSHV C-LANA binding to DNA, primary screen, biochemical, fluorescence polarization, FAM-LBS DNA, MBP-C-LANA, single point | Kaposi's sarcoma herpesvirus LANA C-terminal domain (residues 932-1162) DNA binding | inhibition, % at 9 µM | 0.078% of 340,000 active;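 active means highest replicate inhibition at or above 60% at 9 µM, even if other replicates fall short; inactive means all replicates below 60% inhibition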
# GLD-1 TGE inh: GLD-1/TGE RNA complex disruptors, primary screen, biochemical, fluorescence polarization. Female germline-specific tumor suppressor gld-1 (Caenorhabditis elegans), Q17339. purified GLD-1 + fluorescein TGE RNA. inhibition, % at 5.96 µM. 0.44% of 320,000 active. AID 2280, 2010;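 active means percent inhibition above a per-plate cutoff, the plate mean of test compounds plus 3 SD, cut at about 30% in these data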
# MEX-5 binding: MEX-5 zinc finger RNA-binding disruptors – biochemical, C. elegans, fluorescence polarization, MLPCN library, primary screen; Zinc finger protein mex-5 (Caenorhabditis elegans), Q9XUB2; MEX-5/FITC-TCR2 RNA binding; stronger effect = lower value; activity score (negative = inhibition of binding), % at 10 µM; 0.38% of 300,000 active; AID 1832, 2009;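 active means inhibition past about -25% in most replicates, and total fluorescence under double the plate's negative control median, limit read from the data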
# E coli Lon inh: inhibitors of E. coli Lon protease, primary screen, biochemical, fluorescence polarization; 0.42% of 360,000 active; inhibition, % at 7.94 µM; P0A9M0; purified E. coli Lon protease; in the data active means inhibition above about 13%, passing the limit was not always enough
# Target sequence (P0A9M0 whole entry, looked up): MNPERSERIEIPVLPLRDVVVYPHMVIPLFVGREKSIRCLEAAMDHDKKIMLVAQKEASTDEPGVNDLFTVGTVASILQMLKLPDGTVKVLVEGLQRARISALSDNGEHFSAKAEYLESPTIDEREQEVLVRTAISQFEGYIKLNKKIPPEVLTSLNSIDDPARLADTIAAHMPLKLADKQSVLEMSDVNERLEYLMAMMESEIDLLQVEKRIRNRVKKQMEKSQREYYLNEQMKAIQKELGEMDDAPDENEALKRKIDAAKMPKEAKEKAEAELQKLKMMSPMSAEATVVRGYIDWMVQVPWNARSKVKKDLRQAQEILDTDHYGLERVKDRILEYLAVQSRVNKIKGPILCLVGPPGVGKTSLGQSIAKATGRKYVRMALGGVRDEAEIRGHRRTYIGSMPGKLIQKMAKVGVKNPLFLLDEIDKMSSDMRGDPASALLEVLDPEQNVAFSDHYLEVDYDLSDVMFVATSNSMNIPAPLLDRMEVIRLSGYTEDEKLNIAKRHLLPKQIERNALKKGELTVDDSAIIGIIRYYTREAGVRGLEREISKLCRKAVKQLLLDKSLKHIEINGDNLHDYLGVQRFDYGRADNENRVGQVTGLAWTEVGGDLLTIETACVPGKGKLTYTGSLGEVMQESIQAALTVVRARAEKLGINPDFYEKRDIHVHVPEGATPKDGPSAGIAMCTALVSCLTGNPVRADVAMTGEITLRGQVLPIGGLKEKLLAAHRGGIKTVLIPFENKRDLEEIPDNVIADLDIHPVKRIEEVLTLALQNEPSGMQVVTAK
# BCLXL inh: inhibitors of human Bcl-xL, primary screen, biochemical, fluorescence polarization, HTS; GST-Bcl-xL / FITC-Bim BH3 peptide fluorescence polarization; 0.7% of 320,000 active; inhibition, % at 10.9 µM; Bcl-2-like protein 1 (Homo sapiens), Q07817;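 active means inhibition above the mean of all tested compounds plus 3 SD, cutoff set per campaign, cut at about 30% in these data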;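 further: inhibitors lower millipolarization by displacing the labeled peptide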
# Keap1 Nrf2 FP: Keap1-Nrf2 protein-protein interaction inhibitors, primary screen, biochemical, fluorescence polarization, single point; Keap1 Kelch-Nrf2 peptide fluorescence polarization, 1536-well; AID 504523, 2011; 0.15% of 340,000 active; Kelch-like ECH-associated protein 1 (Homo sapiens), Q14145; inhibition, % at 9.4 µM; in the data active means inhibition above about 12%;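 further: human Keap1 Kelch domain with fluorescein labeled Nrf2 9mer peptide probe; higher means more block of Keap1 binding to Nrf2 peptide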
# E coli Lon conf: E. coli Lon protease inhibitor retest, confirmation, biochemical, fluorescence polarization | 31% of 1,400 active | inhibition, % at 7.94 µM | purified E. coli Lon | shares compounds with E coli Lon inh; in the data active means inhibition above about 16%
# Numbers stand for hits; 0 = inactive; ? = inconclusive; - = no result shown; + = active, no number.
SMILES,C-LANA FP,GLD-1 TGE inh,MEX-5 binding,E coli Lon inh,BCLXL inh,Keap1 Nrf2 FP,E coli Lon conf
O=C1Cc2ccccc2C(=O)N1Cc1cccc(Cl)c1,0,-,0,0,-,0,-
O=C1c2ccccc2C(O)N1Cc1ccc2c(c1)OCO2 (stereo not given),0,0,0,15,0,0,0
F[B-](F)(F)c1cc2ccccc2s1,0,-,-,31,-,0,44
CC(C)(C)c1ccc(CC(=O)N2CCC2(C)C(=O)O)cc1 (stereo not given),-,-,-,0,-,-,-
O=S(=O)(Nc1ccc(O)c(NS(=O)(=O)c2ccccc2)c1)c1ccccc1,0,0,0,18,0,0,0
Cc1c([N+](=O)[O-])nnn1-c1cc(Cl)cc(Cl)c1,0,0,0,28,0,0,0
CC(=O)Nc1ccc(S(=O)(=O)N2CCC3(CC2)CC(=O)c2ccccc2O3)cc1,0,0,0,0,0,0,-
O=C1COc2ccc(C(=O)COC(=O)c3ncc(Cl)c(Cl)c3Cl)cc2N1,0,0,0,0,0,0,-
COc1cc2oc(=O)cc(CN3CCN(C(C)=O)CC3)c2cc1Cl,-,-,-,31.4,-,-,24.4
COC(=O)c1cc(-c2ccccc2)sc1N,0,0,0,0,0,0,-
CCC(NC(=O)Nc1ccc(O)cc1)(C(F)(F)F)C(F)(F)F,0,0,-,15.6,0,0,0
O=C(O)C1CCN(S(=O)(=O)c2ccc(N3CCC(O)CC3)c([N+](=O)[O-])c2)CC1,0,0,0,0,0,0,-
COCCN(C(=O)C1=COCCO1)c1c(N)n(CC(C)C)c(=O)[nH]c1=O,0,0,-,24,0,0,0
COC(=O)C(OC(=O)c1ccccc1)C(C)Br (stereo not given),0,0,-,0,0,0,-
CN(C)/C=C1\C=C2C(=O)c3ccccc3N2C1=O,+,90.9,-,93.3,108.6,+,0
CCOc1ccccc1NC(=O)Nc1ccc(OC)nc1,0,-,?,22,-,0,16
O=S(=O)(c1ccc2c(c1)OCCO2)N1CCC(n2nnc3cc(F)ccc32)CC1,0,0,0,0,0,0,-
CC1CCCN(Cc2c(O)ccc3c(=O)c(-c4ccc(Cl)cc4)coc23)C1 (stereo not given),0,-,0,0,-,0,-
CCc1nc2ccc(C(=O)NCCc3ccco3)cc2nc1CC,0,0,0,0,0,0,-
CC(C)C(c1nnnn1C1CCCCC1)N1CCc2ccccc2C1 (stereo not given),0,0,0,0,0,0,-
Cc1ccc(-c2nnn(CC(=O)N(c3ccc(F)cc3)C(C(=O)NC3CCCC3)c3ccncc3)n2)o1 (stereo not given),0,0,0,18,0,0,0
Cc1cc(C)n2nc(C)c(-c3ccccc3)c2n1,0,0,0,22,0,0,0
COc1ccc(C=C2SC(=O)NC2=O)cc1OC,0,-,-,0,-,0,-
N#Cc1c2ccc(OCC(=O)NCc3ccco3)cc2n2ccccc12,0,0,0,0,0,0,-
CN(C(=O)COC(=O)c1nc(Cl)ccc1Cl)c1ccccc1,0,0,0,0,0,0,-
SMILES,C-LANA FP,GLD-1 TGE inh,MEX-5 binding,E coli Lon inh,BCLXL inh,Keap1 Nrf2 FP,E coli Lon conf
Nc1nnnn1/N=C/c1cc(Cl)cc(Cl)c1O,0,78.5,0,48.8,109.4,0,73.4
O=C1C=C(Nc2ccccc2O)c2ccccc2C1=O,0,99,0,43,83,0,0
CCN(CC)c1ccc2nc3ccc(N)cc3[n+](-c3ccccc3)c2c1,0,-,-,170,-,0,124
O=C(CNC(=O)c1cccs1)N/N=C/c1ccc(O)cc1O,0,0,0,0,0,0,-
CN(C)CCNc1oc(COc2cccc(Cl)c2)nc1C#N,0,0,0,20,0,0,0
O=C(C1=NNCC1c1ccccc1)C1OC1c1ccccc1 (stereo not given),0,0,0,0,0,0,-
Nc1nn2cc(-c3ccc(Br)cc3)nc2c2ccccc12,0,0,0,0,0,0,-
CC1(C)CC(NS(=O)(=O)c2ccc(F)cc2)CC(C)(C)N1,0,0,0,0,0,0,-
O=C(/C=C/c1ccc(OC(F)F)cc1)OCC(=O)N1CCc2ccccc21,0,0,0,17.1,0,0,0
CCOc1ccc(CC(=O)OCc2cc(=O)n3cc(Br)ccc3n2)cc1,0,0,-,42,0,0,0
C[C@H](CO)N1C[C@H](C)[C@@H](CN(C)Cc2ccc(C(=O)O)cc2)Oc2c(NS(=O)(=O)c3cn(C)cn3)cccc2C1=O,0,0,-,0,-,0,-
O=C(COC(=O)C1CC1)NCCc1ccc(Cl)cc1,0,-,-,0,-,0,-
O=S(=O)(c1ccc2c(c1)OCCO2)N1CCC(n2cnc3cc(F)ccc32)CC1,0,0,0,16.6,0,0,0
O=C(NC1CCCc2c1cnn2-c1ccccc1F)c1ccccn1 (stereo not given),0,0,0,0,0,0,-
COC(=O)CN(c1ccc2c(c1)OCO2)S(C)(=O)=O,0,0,0,17.0,0,0,0
O=C1NC(=O)C(Cc2ccc(O)cc2)N1 (stereo not given),0,-,-,0,-,0,-
Cc1ccc(N(CC(O)CN2CCOCC2)S(=O)(=O)c2ccc([N+](=O)[O-])cc2)cc1 (stereo not given),0,0,0,17,0,0,0
CC(C)c1[nH]nc2c1C1(CCN(Cc3ccccc3)CC1)C(C#N)=C(N)O2,0,57.4,0,29.8,104.0,0,0
CC(=O)c1cccc(NC(=O)CSc2nnc(C(C)N(C)C)n2Cc2ccccc2)c1 (stereo not given),0,0,0,0,0,0,-
COC(=O)c1nccnc1N,0,-,-,0,-,0,-
COc1ccc2nc3ccccc3nc2c1N,0,0,0,0,0,0,-
CC(=O)Nc1nc2[nH]ccc2c(=O)[nH]1,-,-,-,0,-,-,-
